A selection: hits, their analogues and other compounds. The true share with any hit is near 6.8%.
Pf Dd2 inh – inhibitors of Plasmodium falciparum Dd2 growth | P. falciparum Dd2 growth, SYBR Green, 72 h; hits give low values | activity change, % at 10 µM | 94,000 tested, 2.3% active | AID 1159554; in the data active means activity change below about -80%; inconclusive means no clear call, values can overlap the other calls
C diff growth – C. difficile growth inhibition; Clostridium difficile clinical isolate growth, OD600, 24 h; hits give low values; growth activity, negative = inhibition, % at 16 µg/mL (by protocol); 86,000 tested, 0.25% active; AID 1259249;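 active means mean growth activity at or below -80% and every replicate also at or below -80%; inconclusive means mean at or below -80% but some replicate above -80%; inactive means mean growth activity above -80%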
T cruzi growth-1 – inhibitors of T. cruzi proliferation | AID 624255 | T. cruzi beta-gal in NIH3T3, GalScreen luminescence, 90 h | 77,000 tested, 5.9% active | inhibition, % at 8.34 µM;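 active means mean inhibition above about 93%, with at least 55% of replicates each passing it, limit read from the data, passing the limit was not always enough; inconclusive means only one of those two conditions holds; inactive means neither condition holds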
T cruzi growth-2 – inhibitors of T. cruzi proliferation; shares compounds with T cruzi growth-1; T. cruzi beta-gal in NIH3T3, GalScreen luminescence, 90 h; inhibition, % at 8.35 µM; 5,600 tested, 72% active;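 active means mean replicate inhibition above about 95% and at least 55% of replicates individually reaching it, limit read from the data; inconclusive means only one of the two criteria is met; inactive means neither criterion is met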
T cruzi growth-3 – Trypanosoma cruzi proliferation inhibition. AID 651740. T. cruzi beta-gal in NIH3T3, GalScreen luminescence, 90 h. shares compounds with T cruzi growth-1. 5,600 tested, 21% active. inhibition, % at 2.09 µM;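 active means mean inhibition above about 95%, with at least 55% of replicates also reaching it, limit read from the data; inconclusive means meets just one of the two conditions; inactive means meets neither condition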
3T3 cytotox – kills mouse NIH/3T3 fibroblasts. shares compounds with T cruzi growth-1. NIH/3T3 viability, CellTiter-Glo ATP luminescence, 90 h. cytotoxicity (signal decrease), % at 8.35 µM. 5,600 tested, 14% active. AID 651742;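 active means mean signal decrease across replicates above about 35% based on untreated-well scatter, with enough replicates individually passing, limit read from the data; inconclusive means no rule stated though some were filed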
NIH3T3 tox 2 – kills mouse NIH/3T3 fibroblasts; shares compounds with T cruzi growth-1; NIH/3T3 viability, CellTiter-Glo ATP luminescence, 90 h; inhibition, % at 24.9 µM; 5,600 tested, 56% active;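 active means mean loss of cell viability signal at or above a set limit, and enough replicates individually reaching it; inconclusive means meets only the mean limit or only the replicate share; inactive means meets neither condition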
Large screens that a line does not name were inactive (follow-up assays come after a bar, where shown).

COc1cccc(S(=O)(=O)N2CC[C@@H]3[C@H](CO)Nc4ccc(C#Cc5cccnc5)cc4[C@@H]32)c1	T cruzi growth-1 110 | T cruzi growth-2 108 | T cruzi growth-3 inactive | 3T3 cytotox inactive | NIH3T3 tox 2 inactive
C[C@@H]1CN([C@H](C)CO)C(=O)c2cccc(NC(=O)c3ccc(-c4nccs4)cc3)c2O[C@@H]1CN(C)Cc1ccc(-c2ccccc2)cc1	none
C[C@H](CO)N1C[C@H](C)[C@@H](CN(C)Cc2ccc(C(F)(F)F)cc2)OCCCC[C@H](C)Oc2ccc(NC(=O)Nc3ccc4c(c3)OCO4)cc2C1=O	none (no result: C diff growth)
Cn1cnc(S(=O)(=O)N2CC[C@H]3[C@H](CO)Nc4ccc(-c5cccc(F)c5)cc4[C@H]32)c1	T cruzi growth-1 110 | T cruzi growth-2 99 | T cruzi growth-3 inactive | 3T3 cytotox inactive | NIH3T3 tox 2 inactive
C[C@H]1CN([C@@H](C)CO)C(=O)c2cccc(NC(=O)c3nc4ccccc4s3)c2O[C@H]1CN(C)Cc1ccc(-c2ccccc2)cc1	T cruzi growth-1 102 | T cruzi growth-2 102 | T cruzi growth-3 inactive | 3T3 cytotox inactive | NIH3T3 tox 2 inactive
CO[C@H]1CN(C)C(=O)c2ccc(NC(=O)c3ccccc3)cc2OC[C@@H](C)N(C(C)=O)C[C@H]1C	none
COc1ccc(-c2ccc([C@@H]3[C@H]4CN(C(=O)c5ccc(F)cc5)CCCCN4[C@H]3CO)cc2)cc1	none
CCCNC(=O)Nc1ccc2c(c1)C(=O)N(C)[C@@H]1CC[C@H](CC(=O)NC)O[C@H]1CO2	none
OC[C@@H]1[C@@H](c2ccc(C#CC3(O)CCCC3)cc2)[C@H]2CN(Cc3ccccc3F)CCCCN12	T cruzi growth-1 105 | T cruzi growth-2 inactive | T cruzi growth-3 inactive | 3T3 cytotox inactive | NIH3T3 tox 2 58
C[C@@H]1CN([C@H](C)CO)S(=O)(=O)c2ccc(/C=C/c3ccccc3)cc2O[C@H]1CN(C)C(=O)C1CC1	none
C[C@@H]1CN([C@H](C)CO)C(=O)c2cc(NC(=O)Nc3ccccc3)ccc2O[C@H]1CN(C)Cc1ccc(C(F)(F)F)cc1	none
C[C@H](CO)N1C[C@H](C)[C@H](CN(C)C(=O)Nc2ccc(C(F)(F)F)cc2)Oc2ccc(NC(=O)CCC(F)(F)F)cc2CC1=O	none
CCCC#Cc1ccc2c(c1)O[C@@H](CN(C)C(=O)CC1CC1)[C@H](C)CN([C@@H](C)CO)S2(=O)=O	T cruzi growth-1 inconclusive | T cruzi growth-2 106 | T cruzi growth-3 inactive | 3T3 cytotox inactive | NIH3T3 tox 2 49
CNC[C@H]1Oc2ccc(N(C)C)cc2C(=O)N([C@H](C)CO)C[C@H]1C	none
COc1ccc(NC(=O)Nc2ccc3c(c2)C(=O)N([C@H](C)CO)C[C@H](C)[C@H](CN(C)S(=O)(=O)c2c(C)noc2C)OCCCC[C@H](C)O3)cc1	none
CO[C@H]1CN(C)C(=O)c2ccc(NC(=O)C3CCC3)cc2OC[C@H](C)N(C)C[C@@H]1C	none (no result: T cruzi growth-1)
O=S(=O)(c1ccccc1)N1CCCCN2[C@H](CO)[C@@H](c3ccc(C#Cc4ccccc4)cc3)[C@H]2C1	T cruzi growth-1 103 | T cruzi growth-2 107 | T cruzi growth-3 103 | 3T3 cytotox 57 | NIH3T3 tox 2 92
COc1cccc(NC(=O)N(C)C[C@@H]2Oc3ncc(C#Cc4ccncc4)cc3C(=O)N([C@@H](C)CO)C[C@H]2C)c1	none (no result: T cruzi growth-1)
C[C@@H]1CCCCO[C@H](CN(C)CC2CC2)[C@H](C)CN([C@@H](C)CO)C(=O)c2cc(NC(=O)Nc3ccc(F)cc3)ccc2O1	none
C[C@@H]1CN([C@@H](C)CO)C(=O)Cc2cc(NC(=O)c3ccncc3)ccc2O[C@@H]1CN(C)CC1CCCCC1	none
O=C(NCC(F)(F)F)[C@H]1[C@H](CO)[C@H]2Cn3c(cccc3=O)[C@@H]1N2C(=O)C1CCC1	none
CCS(=O)(=O)Nc1ccc2c(c1)C(=O)N(C)[C@@H]1CC[C@@H](CC(=O)NC3CCCCC3)O[C@@H]1CO2	none
COCC(=O)N1CC2(C1)CN(Cc1cc(F)ccc1F)[C@@H](CO)c1[nH]c3cc(OC)ccc3c12	none (no result: T cruzi growth-1)
N#C[C@@H]1[C@@H](c2ccc(C#Cc3cccc(F)c3)cc2)[C@@H](CO)N1C(=O)C1CCCC1	T cruzi growth-1 100.4 | T cruzi growth-2 107.4 | T cruzi growth-3 inactive | 3T3 cytotox inactive | NIH3T3 tox 2 63.6
CO[C@H]1CN(C)C(=O)c2ccc(NC(=O)NC(C)C)cc2OC[C@H](C)N(Cc2ccccc2)C[C@@H]1C	none (no result: C diff growth)
C[C@@H]1CN([C@@H](C)CO)C(=O)c2cc(-c3cncnc3)cnc2O[C@H]1CN(C)C(=O)Nc1ccc2c(c1)OCO2	T cruzi growth-1 98 | T cruzi growth-2 inactive | T cruzi growth-3 inactive | 3T3 cytotox inactive | NIH3T3 tox 2 inactive
CO[C@H]1CN(C)C(=O)c2cc(NS(=O)(=O)c3cccc(F)c3)ccc2OC[C@H](C)N(C(=O)Cc2cccnc2)C[C@H]1C	none (no result: C diff growth)
C[C@H](CO)N1C[C@H](C)[C@H](CN(C)S(=O)(=O)c2ccc(F)cc2)OCCCC[C@H](C)Oc2ccc(NS(=O)(=O)c3ccccc3)cc2C1=O	none
C[C@H]1CCCCO[C@H](CN(C)Cc2ccccc2)[C@@H](C)CN([C@@H](C)CO)C(=O)c2cc(NC(=O)Nc3cccc4ccccc34)ccc2O1	none (no result: T cruzi growth-1)
O=C(C1CCCC1)N1CCCCN2[C@@H](CO)[C@@H](c3ccc(-c4cccc(F)c4)cc3)[C@@H]2C1	none
C[C@H](CO)N1C[C@H](C)[C@H](CN(C)C(=O)Nc2ccccc2)Oc2ccc(NC(=O)NC3CCCCC3)cc2CC1=O	none
O=C([C@H]1[C@H](CO)[C@H]2Cn3c(cccc3=O)[C@@H]1N2CC1CC1)N1CCc2ccccc2C1	T cruzi growth-1 108 (no result: Pf Dd2 inh) | T cruzi growth-2 inactive | T cruzi growth-3 inactive | 3T3 cytotox inactive | NIH3T3 tox 2 inactive
C[C@H](CO)N1C[C@H](C)[C@@H](CN(C)Cc2ccccc2)Oc2ccc(NC(=O)Nc3cccc4ccccc34)cc2CC1=O	none
COc1cccc(-c2ccc3c(c2)O[C@@H](CN(C)Cc2cccnc2)[C@@H](C)CN([C@@H](C)CO)S3(=O)=O)c1	T cruzi growth-1 95 | T cruzi growth-2 inconclusive | T cruzi growth-3 inactive | 3T3 cytotox inactive | NIH3T3 tox 2 53
C[C@@H]1CN([C@@H](C)CO)S(=O)(=O)c2ccc(-c3ccccc3)cc2O[C@@H]1CN(C)Cc1ccccn1	none
CN1C(=O)c2cc(NC(=O)C3CCOCC3)ccc2OC[C@@H]2O[C@H](CC(=O)NCCc3ccncc3)CC[C@H]21	none (no result: Pf Dd2 inh)
